Experimental findings from PubChem BioAssay (NCI) are described below.

Holding throughout (assay): NCI-60 one-dose screen, 48 h (100 = growth as untreated, 0 = no growth, -100 = all killed)
Settings in all cases: 10 µM unless noted

Assay [1] deals with RPMI-8226 leukemia.
For assay [2], the system named is OVCAR-5 ovarian.
The subject of assay [3] is OVCAR-4 ovarian.
For assay [4], the system named is SK-OV-3 ovarian.
Assay [5] has as its system IGROV1 ovarian.
Assay [6] relates to OVCAR-3 ovarian.
In assay [7] the test system is HS 578T breast.
Assay [8] concerns NCI/ADR-RES ovarian.
The test system of assay [9] is T-47D breast.
In assay [10] the test system is BT-549 breast.
Assay [11] has as its system MDA-MB-435 melanoma.
Assay [12] concerns SW-620 colon.
Assay [13] relates to MCF7 breast.
For assay [14], the system named is HCT-116 colon.
The test system of assay [15] is HCC-2998 colon.
Assay [16] deals with KM12 colon.
For assay [17], the system named is OVCAR-8 ovarian.

About 83,000 compounds went through this panel and 20% of them were active in at least one assay; those are over-represented in the sample as a whole.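 Single-dose data. Exposure time 48 hours. Values below 10 considered active.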 A number with no mark means an inactive call. Activity calls are given as the source filed them.

Turning to `CC(C)C[C@H](C(=O)O)N(C)C(=O)[C@@H]1CCCN1C(=O)[C@H](C)OC(=O)[C@H](CCC(N)=O)NC(=O)[C@@H]1CCC(=O)N1`, the growth is 108% in [1]; 100% in assay [2]; 86.8% in [3]; 92.8% in assay [4]; 114% in assay [5]; 103% in assay [6]. Moreover, the growth was 107% in [7]; 111% in [8]; 86.8% in assay [9]; 94.2% in [10]; 106% in assay [11]; 106% in assay [12]. Besides, the growth was 85.2% in assay [13], 99.2% in assay [14], 108% in assay [15] and 100% in [16].

As for `COc1ccc(C2CC(c3ccc(OC)cc3O)=NN2c2ccc(S(N)(=O)=O)cc2)cc1` (configuration not stated), the growth in assay [1] is -32.6% (active); in [2] it was 83.7%; in [3], 42.3%; in assay [4] it was 69.2%; in assay [5], 13.2%; in assay [6], 47.7%. The growth in assay [7] was 78.1%; in [8] it was 54%; in assay [9] it was 24.5%; in assay [10], 58.2%; in assay [11] it was 36.8%; in assay [12], 50.6%. Moreover, the growth in [13] was 13.7%; in assay [14], 20.5%; in assay [15], 54.4%; in assay [16] it was 23.7%.

As for `CN(C)C(CNc1oc(-c2cccc3ccccc23)nc1C#N)c1ccco1` (configuration not stated), the growth in assay [1] is 87.8%; in assay [2], 94.6%; in assay [3] it was 83.2%; in assay [4], 104%; in assay [5] it was 95.7%; in [6], 96.2%. The growth in [7] is 89.6%; in assay [8], 94.8%; in assay [9] it was 72%; in assay [10], 91.4%; in assay [11], 97.4%; in assay [12] it was 103%. Also, the growth in [13] was 87.8%; in [14], 89.3%; in [15], 105%; in assay [16], 97.4%.

On to `COc1cc(NCC(=O)Nc2cc(Nc3ccc(C)cc3)ncn2)c(Cl)c(OC)c1Cl`, for which the growth in [1] is 82.9%; in assay [2], 92.3%; in [3] it was 78.5%; in [4], 81.9%; in assay [6] it was 84.3%; in assay [7], 83.5%. The growth in assay [8] is 91.3%; in assay [9], 70.6%; in assay [10], 101%; in assay [11] it was 102%; in [12], 103%; in assay [13], 78.6%. The growth in assay [14] is 88.4%; in assay [15], 92.6%; in [16], 87.5%.

For the compound `CSc1nc(-c2ccco2)c2c(N)[nH]nc2n1`, the growth in [1] was 109%; in [2], 109%; in assay [3], 109%; in assay [4] it was 98.6%; in assay [6], 116%; in [7], 108%. The growth is 103% in [8]; 75.7% in assay [9]; 102% in [10]; 115% in assay [11]; 111% in assay [12]; 94.2% in assay [13]. The growth in [15] is 111%; in assay [16], 44.1%.

Turning to `Cc1nccc2c3ccc(OCc4cn(-c5ccc(Br)cc5)nn4)cc3n(CC(C)C)c12`, the growth in assay [1] was -16.2% (active); in [2], 68.2%; in [3], 58.8%; in [4] it was 43.4%; in [5] it was 67.4%; in [6], 57.8%. For the same compound, the growth in assay [7] is 59.4%; in [8], 32.1%; in assay [9] it was 36.9%; in assay [10], 54.4%; in [11], 61.3%; in assay [12] it was 48%. In addition, the growth was 31.2% in assay [13], 23% in [14], 70.3% in assay [15] and 44.8% in assay [16].

On to `COc1ccc2nc(-c3ccc(Cl)cc3)cc(-c3nnc(SCC(=O)Nc4ccc(/C(C)=N\O)cc4)o3)c2c1`, for which the growth was 0.357% (active) in [17]; 81.1% in assay [2]; -56.1% (active) in [3]; 87.5% in assay [4]; 60.2% in assay [5]; 36.8% in [6]. Besides, the growth is 64.8% in [7]; 1.11% (active) in assay [8]; 41.7% in [9]; 25.4% in assay [10]; 16.4% in assay [11]; 3.98% (active) in [12]. In addition, the growth was 7.93% (active) in assay [13], 2.59% (active) in assay [14], 82% in [15] and 30.9% in [16].

Consider `CCOC(=O)C(=Cc1c(-c2ccccc2)[nH]c2ccccc12)C(=O)OCC`, for which the growth is -47.8% (active) in assay [1]; 98.3% in assay [2]; 49.9% in [3]; 94.5% in assay [4]; 34.7% in assay [5]; 38% in [6]. Also, the growth in [7] was 59.5%; in assay [8] it was 24.7%; in assay [9], 21.1%; in assay [10], 67.1%; in [11], 14.5%; in assay [12], 53.5%. Besides, the growth in assay [13] was 41.6%; in [14], 41%; in assay [15] it was 80.7%; in assay [16], 24.1%.

Consider `O=C1Nc2ccccc2C12C=C(c1ccccc1)Nc1c2c(-c2ccccc2)nn1-c1ccccc1` (configuration not stated), for which the growth is 40.8% in [1]; 73% in assay [2]; 78% in assay [3]; 87% in [4]; 67.9% in assay [5]; 70.3% in assay [6]. Also, the growth is 78.9% in assay [7]; 66.2% in assay [8]; 61.7% in [9]; 70.1% in [10]; 65.1% in assay [11]; 75.6% in assay [12]. The growth in assay [13] is 39%; in [14] it was 48.6%; in [15], 72.3%; in assay [16], 56.1%.

Consider `N#Cc1c(-c2ccc(F)cc2)nc(N=Nc2c(O)[nH]c3ccccc23)nc1N1CCOCC1`, for which the growth in assay [1] was 80.4%; in [2], 82.6%; in [3], -35.5% (active); in assay [4], 88.2%; in assay [5], 59.9%; in [6] it was 72.9%. Moreover, the growth in assay [7] is 38.5%; in assay [8] it was 57.3%; in assay [9], 80.2%; in assay [10] it was 91.4%; in assay [11], 67.7%; in assay [12] it was 66.7%. Besides, the growth is 64.4% in assay [13], 47.2% in assay [14], 96.2% in assay [15] and 75.1% in [16].
